Values joined by “and” are separate entries in the source; they are usually repeats but may differ in a detail not shown here. Equal values may be shown once. About 2,000 (36%) of roughly 5,500 compounds were called active. Another 18% or so got no clear call; they are omitted. Cut-off read from the data, not from the text of the source: active = normalized growth mostly below about 0.91 (no sharp cut-off); inconclusive = no clear call, values can overlap the other calls; inactive = mostly above about 0.92. The list shows a part of the results.
Test: chemical genetic growth profiling, strain panel (AID 1159580);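 note: tested at 20 µM; growth read once vehicle control cultures reached saturation at 30 °C; 1 = growth at the plate median or of vehicle wells; lower values mean less growth of the strain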
Settings: growth OD

COc1cc(-c2coc3cc(OCc4ccccc4)c(OC)c(O)c3c2=O)cc(O)c1OC
normalized growth (S. cerevisiae deletion strains, locus YAL013W, strain DEP1, stronger effect = lower value): 0.788 (active) | normalized growth (S. cerevisiae deletion strains, locus YBR021W, strain FUR4, stronger effect = lower value): 0.908 (inactive) | normalized growth (S. cerevisiae deletion strains, locus YBR229C, strain ROT2, stronger effect = lower value): 0.985 (inactive) | normalized growth (S. cerevisiae deletion strains, locus YCL029C, strain bik1, stronger effect = lower value): 0.962 (inactive) | normalized growth (S. cerevisiae deletion strains, locus YDL035C, strain GPR1, stronger effect = lower value): 0.757 (active) | normalized growth (S. cerevisiae deletion strains, locus YDL074C, strain BRE1, stronger effect = lower value): 0.764 (active) | normalized growth (S. cerevisiae deletion strains, locus YDL101C, strain DUN1, stronger effect = lower value): 0.918 (inactive) | normalized growth (S. cerevisiae deletion strains, locus YDL185W, strain tfp1, stronger effect = lower value): 0.968 (inactive) | normalized growth (S. cerevisiae deletion strains, locus YDL192W, strain arf1, stronger effect = lower value): 0.864 (active) | normalized growth (S. cerevisiae deletion strains, locus YDR101C, strain arx1, stronger effect = lower value): 0.958 (inactive) | normalized growth (S. cerevisiae deletion strains, locus YDR150W, strain NUM1, stronger effect = lower value): 0.911 (inactive) | normalized growth (S. cerevisiae deletion strains, locus YDR162C, strain NBP2, stronger effect = lower value): 0.714 (active) | normalized growth (S. cerevisiae deletion strains, locus YDR318W, strain mcm21, stronger effect = lower value): 0.877 (active) | normalized growth (S. cerevisiae deletion strains, locus YDR388W, stronger effect = lower value): 0.954 (inactive) | normalized growth (S. cerevisiae deletion strains, locus YDR502C, strain sam2, stronger effect = lower value): 0.901 (active) | normalized growth (S. cerevisiae deletion strains, locus YEL061C, strain CIN8, stronger effect = lower value): 0.821 (active) | normalized growth (S. cerevisiae deletion strains, locus YER110C, stronger effect = lower value): 1 (inactive) | normalized growth (S. cerevisiae deletion strains, locus YER155C, strain BEM2, stronger effect = lower value): 0.946 (inactive) | normalized growth (S. cerevisiae deletion strains, locus YER167W, strain BCK2, stronger effect = lower value): 0.879 (active) | normalized growth (S. cerevisiae deletion strains, locus YGL078C, strain dbp3, stronger effect = lower value): 0.937 (inactive) | normalized growth (S. cerevisiae deletion strains, locus YGL086W, strain mad1, stronger effect = lower value): 0.841 (active) | normalized growth (S. cerevisiae deletion strains, locus YGL248W, strain PDE1, stronger effect = lower value): 0.787 (active) | normalized growth (S. cerevisiae deletion strains, locus YGR135W, strain pre9, stronger effect = lower value): 0.836 (active) | normalized growth (S. cerevisiae deletion strains, locus YGR252W, strain gcn5, stronger effect = lower value): 0.81 (inactive) | normalized growth (S. cerevisiae deletion strains, locus YHR030C, strain SLT2, stronger effect = lower value): 0.808 (active) and 1.01 (inactive) | normalized growth (S. cerevisiae deletion strains, locus YHR079C, strain IRE1 (second series), stronger effect = lower value): 0.967 (inactive) | normalized growth (S. cerevisiae deletion strains, locus YHR079C, strain IRE1, stronger effect = lower value): 1.01 (inactive) | normalized growth (S. cerevisiae deletion strains, locus YHR094C, strain hxt1, stronger effect = lower value): 1 (inactive) | normalized growth (S. cerevisiae deletion strains, locus YHR129C, strain ARP1, stronger effect = lower value): 0.783 (active) | normalized growth (S. cerevisiae deletion strains, locus YHR200W, strain rpn10, stronger effect = lower value): 0.883 (active) | normalized growth (S. cerevisiae deletion strains, locus YIL066C, strain RNR3, stronger effect = lower value): 0.733 (active) | normalized growth (S. cerevisiae deletion strains, locus YIL073C, strain SPO22, stronger effect = lower value): 0.685 (inactive) | normalized growth (S. cerevisiae deletion strains, locus YIL125W, strain kgd1, stronger effect = lower value): 1 (inactive) | normalized growth (S. cerevisiae deletion strains, locus YIR030C, strain dcg1, stronger effect = lower value): 0.979 (inactive) | normalized growth (S. cerevisiae deletion strains, locus YJL095W, strain BCK1, stronger effect = lower value): 0.778 (active) and 1.02 (inactive) | normalized growth (S. cerevisiae deletion strains, locus YJL134W, strain LCB3, stronger effect = lower value): 0.981 (inactive) | normalized growth (S. cerevisiae deletion strains, locus YJL168C, strain set2, stronger effect = lower value): 0.993 (inactive) | normalized growth (S. cerevisiae deletion strains, locus YJL187C, strain SWE1 (second series), stronger effect = lower value): 0.837 (active) | normalized growth (S. cerevisiae deletion strains, locus YJR043C, strain POL32, stronger effect = lower value): 0.747 (active) | normalized growth (S. cerevisiae deletion strains, locus YJR066W, strain TOR1, stronger effect = lower value): 0.95 (inactive) | normalized growth (S. cerevisiae deletion strains, locus YKL009W, strain mrt4, stronger effect = lower value): 0.922 (inactive) | normalized growth (S. cerevisiae deletion strains, locus YKL068W, stronger effect = lower value): 1.02 (inactive) | normalized growth (S. cerevisiae deletion strains, locus YKL085W, strain MDH1 (second series), stronger effect = lower value): 0.996 (inactive) | normalized growth (S. cerevisiae deletion strains, locus YKL085W, strain MDH1, stronger effect = lower value): 0.996 (inactive) | normalized growth (S. cerevisiae deletion strains, locus YKR001C, strain vps1, stronger effect = lower value): 0.88 (active) | normalized growth (S. cerevisiae deletion strains, locus YLR039C, strain RIC1, stronger effect = lower value): 0.86 (inactive) | normalized growth (S. cerevisiae deletion strains, locus YLR058C, strain SHM2, stronger effect = lower value): 0.863 (active) | normalized growth (S. cerevisiae deletion strains, locus YLR102C, strain apc9, stronger effect = lower value): 0.998 (inactive) | normalized growth (S. cerevisiae deletion strains, locus YLR113W, strain HOG1, stronger effect = lower value): 1.02 (inactive) | normalized growth (S. cerevisiae deletion strains, locus YLR262C, strain YPT6, stronger effect = lower value): 0.857 (inactive) | normalized growth (S. cerevisiae deletion strains, locus YLR268W, strain sec22, stronger effect = lower value): 0.903 (inactive) | normalized growth (S. cerevisiae deletion strains, locus YLR330W, strain CHS5, stronger effect = lower value): 0.827 (active) | normalized growth (S. cerevisiae deletion strains, locus YLR342W, strain FKS1 (second series), stronger effect = lower value): 0.785 (active) | normalized growth (S. cerevisiae deletion strains, locus YLR371W, strain rom2, stronger effect = lower value): 0.86 (active) | normalized growth (S. cerevisiae deletion strains, locus YLR418C, strain cdc73, stronger effect = lower value): 0.705 (active) | normalized growth (S. cerevisiae deletion strains, locus YML016C, strain PPZ1, stronger effect = lower value): 0.846 (active) | normalized growth (S. cerevisiae deletion strains, locus YML032C, strain rad52, stronger effect = lower value): 0.956 (inactive) | normalized growth (S. cerevisiae deletion strains, locus YML124C, strain tub3, stronger effect = lower value): 0.964 (inactive) | normalized growth (S. cerevisiae deletion strains, locus YMR078C, strain ctf18, stronger effect = lower value): 1.01 (inactive) | normalized growth (S. cerevisiae deletion strains, locus YMR223W, strain ubp8, stronger effect = lower value): 0.877 (active) | normalized growth (S. cerevisiae deletion strains, locus YMR263W, strain SAP30, stronger effect = lower value): 0.893 (inactive) | normalized growth (S. cerevisiae deletion strains, locus YMR307W, strain GAS1, stronger effect = lower value): 0.736 (inactive) | normalized growth (S. cerevisiae deletion strains, locus YNL067W, strain RPL9B, stronger effect = lower value): 0.829 (active) | normalized growth (S. cerevisiae deletion strains, locus YNL153C, strain GIM3, stronger effect = lower value): 0.843 (active) | normalized growth (S. cerevisiae deletion strains, locus YNL183C, strain NPR1, stronger effect = lower value): 0.972 (inactive) | normalized growth (S. cerevisiae deletion strains, locus YNL233W, strain BNI4, stronger effect = lower value): 0.796 (active) | normalized growth (S. cerevisiae deletion strains, locus YNL250W, strain rad50, stronger effect = lower value): 0.945 (inactive) | normalized growth (S. cerevisiae deletion strains, locus YNL271C, strain bni1, stronger effect = lower value): 0.979 (inactive) | normalized growth (S. cerevisiae deletion strains, locus YNL298W, strain CLA4, stronger effect = lower value): 0.989 (inactive) | normalized growth (S. cerevisiae deletion strains, locus YNL307C, strain MCK1, stronger effect = lower value): 0.844 (active) | normalized growth (S. cerevisiae deletion strains, locus YNL322C, strain KRE1, stronger effect = lower value): 0.823 (active) | normalized growth (S. cerevisiae deletion strains, locus YNR052C, strain pop2, stronger effect = lower value): 0.951 (inactive) | normalized growth (S. cerevisiae deletion strains, locus YOL006C, strain TOP1, stronger effect = lower value): 0.449 (active) | normalized growth (S. cerevisiae deletion strains, locus YOL012C, strain htz1): 0.39 (inactive) | normalized growth (S. cerevisiae deletion strains, locus YOL147C, strain pex11, stronger effect = lower value): 0.955 (inactive) | normalized growth (S. cerevisiae deletion strains, locus YOR061W, strain CKA2, stronger effect = lower value): 0.848 (active) | normalized growth (S. cerevisiae deletion strains, locus YOR069W, strain VPS5, stronger effect = lower value): 0.834 (active) | normalized growth (S. cerevisiae deletion strains, locus YOR136W, strain idh2, stronger effect = lower value): 0.97 (inactive) | normalized growth (S. cerevisiae deletion strains, locus YOR144C, strain elg1, stronger effect = lower value): 0.988 (inactive) | normalized growth (S. cerevisiae deletion strains, locus YOR184W, strain ser1, stronger effect = lower value): 0.896 (inactive) | normalized growth (S. cerevisiae deletion strains, locus YOR231W, strain MKK1, stronger effect = lower value): 1.02 (inactive) | normalized growth (S. cerevisiae deletion strains, locus YOR316C, strain cot1, stronger effect = lower value): 0.996 (inactive) | normalized growth (S. cerevisiae deletion strains, locus YPL241C, strain CIN2, stronger effect = lower value): 0.974 (inactive) | normalized growth (S. cerevisiae deletion strains, locus YPL256C, strain CLN2, stronger effect = lower value): 1 (inactive) | normalized growth (S. cerevisiae deletion strains, locus YPR119W, strain clb2, stronger effect = lower value): 1 (inactive) | normalized growth (S. cerevisiae deletion strains, locus YPR141C, strain kar3, stronger effect = lower value): 1.01 (inactive) | normalized growth (S. cerevisiae deletion strains, locus YPR163C, strain tif3, stronger effect = lower value): 0.837 (active) | normalized growth (S. cerevisiae deletion strains, locus YPR167C, strain met16, stronger effect = lower value): 0.871 (active) | normalized growth (S. cerevisiae deletion strains, strain wtn01, stronger effect = lower value): 0.849 (active) | normalized growth (S. cerevisiae strains, strain wild type, stronger effect = lower value): 0.663 (active)
